Test results from PubChem BioAssay (EPA / NIEHS).
“And” between values parts separate entries of the source, which are not always exact repeats. Identical values can stand only once. A structure can be active in one record and inactive in another. The source made the active and inactive calls. The calls were made as follows: active = hit-call score of the fitted dose curve at least 0.9, where 1 is the maximum; inactive = score below 0.9.

Assay: ATG_TA_CIS: Attagene CIS-FACTORIAL HepG2 Assay for human TA Basal Promoter (AID 2282964)
Settings: HepG2 Attagene CIS-factorial TA basal promoter reporter; actives raise or lower the signal
Method: ATG_CIS is a cell-based, multiplexed-readout assay that uses HepG2, a human liver cell line, with measurements taken at 24 hours after chemical dosing in a 24-well plate.ATG_TA_CIS is one of 52 assay component(s) measured or calculated from the ATG_CIS assay. It is designed to make measurements of mRNA induction, a form of inducible reporter, as detected with fluorescence intensity signals by Reverse transcription polymerase chain reaction (RT-PCR) and Capillary electrophoresis technology.Data from the assay component ATG_TA_CIS was analyzed into 1 assay endpoint. This assay endpoint, ATG_TA_CIS, was analyzed with bidirectional fitting relative to DMSO as the negative control and baseline of activity. Using a type of inducible reporter, measures of mRNA for gain or loss-of-signal activity can be used to understand the background control at the transcription factor-level as they relate to the gene . Furthermore, this assay endpoint can be referred to as a secondary readout, because this assay has produced multiple assay endpoints where this one serves a background control function. To generalize the intended target to other relatable targets, this assay endpoint is annotated to the background measurement intended target family, where the subfamily is internal marker.
Human liver HepG2 cells are transiently transfected with multiple reporter transcription units (MRTUs) in 6-well plates using FuGene 6 reagent (Roche; 3 ml FuGene/1 mg DNA). The MRTU constructs are regulated by a cis-regulating element (promoter). […] A major difference between the CIS and TRANS system is that in CIS activities of endogenous TFs are measured, whereas the TRANS assay evaluates changes in activities of exogenous, chimeric NR-Gal4 proteins. […] At the end of 24 hour incubation, total RNA was isolated using TriZol reagent (Invitrogen). The isolated RNA is then reverse-transcribed using oligo(dT) primer and Mo-MLV reverse transcriptase (Invitrogen) with DNAse I (Ambion) treatment for 30 min. The one-tenth of the produced cDNA was amplified by PCR using Taq DNA polymerase (Invitrogen) and two reporter sequence-specific primers. The PCR products were fluorescently labeled by primer extension with 6-arboxyfluorescein (6-FAM) 5'-labeled reporter sequence-specific primer (2 min at 95 C, 20 s at 68 C and 10 min at 72 C) and these products were digested with 5U of HpaI (New England Biolabs) for 2h at 37 C. The fragments were purified using Qiaquick PCR columns (Qiagen), analyzed on an ABI 3130xL genetic analyzer (Applied Biosystems) with peak positions identified by using a set of X-rhodamine (ROX)-labeled MapMarker1000 molecular weight standards (BioVentures). The raw capillary electrophoresis data was processed using Attagraph software (Attagene).

Row | Compound | outcome | AC50
1 | CC(C)(C)c1ccc(CSc2cnn(C(C)(C)C)c(=O)c2Cl)cc1 | inactive | –
2 | C=CCC1=C(C)C(OC(=O)C2C(C=C(C)C)C2(C)C)CC1=O (stereo not given) | inactive | 30.9 µM (active) and 52.5 µM (active) and 74.7 µM (active)
3 | COC(=O)N(OC)c1ccccc1COc1ccn(-c2ccc(Cl)cc2)n1 | inactive | –
4 | COc1cnc(OC)n2nc(NS(=O)(=O)c3c(OCC(F)F)cccc3C(F)(F)F)nc12 | inactive | –
5 | COC(=O)C=C(C)OP(=O)(OC)OC | inactive | –
6 | O=C(O)COc1nc(Cl)c(Cl)cc1Cl | inactive | –
7 | CCCCNC(=O)OCC#CI | inactive | 27.7 µM (active)
8 | CCOP(=S)(OCC)SCn1c(=O)oc2cc(Cl)ccc21 | inactive | –
9 | N#Cc1cc(Br)c(O)c(Br)c1 | inactive | –
10 | Fc1ccc(Oc2ccnc3cc(Cl)cc(Cl)c23)cc1 | inactive | –
11 | CCOc1cc(Oc2ccc(C(F)(F)F)cc2Cl)ccc1[N+](=O)[O-] | inactive | –
12 | N#Cc1nn(-c2c(Cl)cc(C(F)(F)F)cc2Cl)c(N)c1S(=O)C(F)(F)F (stereo not given) | inactive | –
13 | C=CC1(C)OC(=O)N(c2cc(Cl)cc(Cl)c2)C1=O (stereo not given) | inactive | –
14 | CN(C)C(=S)SSC(=S)N(C)C | inactive | –
15 | COP(N)(=O)SC (stereo not given) | inactive | –
16 | CCNc1nc(Cl)nc(NCC)n1 | inactive | –
17 | COc1nc(C)nc(NC(=O)NS(=O)(=O)c2ccccc2Cl)n1 | inactive | –
18 | CCCN(CCC)c1c([N+](=O)[O-])cc(S(N)(=O)=O)cc1[N+](=O)[O-] | inactive | –

Row | Compound | outcome | AC50
19 | CCc1nn(C)c(C(=O)NCc2ccc(C(C)(C)C)cc2)c1Cl | inactive | –
20 | COc1nc(C)nc(NC(=O)NS(=O)(=O)c2ccccc2CCC(F)(F)F)n1 | inactive | –
21 | COC(=O)c1ccccc1C(=O)OC | inactive | –
22 | COc1nc(NC(C)C)nc(NC(C)C)n1 | inactive | –
23 | CCCCC(CC)COC(=O)c1ccccc1C(=O)OCC(CC)CCCC (stereo not given) | inactive | –
24 | COC(=O)C(C)Oc1ccc(Oc2ccc(Cl)cc2Cl)cc1 (stereo not given) | inactive | –
25 | Cc1cc(Cl)ccc1OCC(=O)O | inactive | –
26 | CC(C)C1(C)N=C(c2nc3ccccc3cc2C(=O)O)NC1=O (stereo not given) | inactive | –
27 | CCCC1COC(Cn2cncn2)(c2ccc(Cl)cc2Cl)O1 (stereo not given) | inactive | 50 µM (active)
28 | Cc1ccc(-c2c(Cl)nc(C#N)n2S(=O)(=O)N(C)C)cc1 | inactive | –
29 | CC1=C(C(=O)Nc2ccccc2)SCCO1 | inactive | –
30 | CCOC(=O)C(Cl)Cc1cc(-n2nc(C)n(C(F)F)c2=O)c(F)cc1Cl (stereo not given) | inactive | –
31 | COP(=S)(OC)Oc1nc(Cl)c(Cl)cc1Cl | inactive | –
32 | CCCCOC(=O)c1ccccc1C(=O)OCCCC | inactive | 39.8 µM (active)
33 | C=CCC1=C(C)[C@@H](OC(=O)[C@@H]2[C@@H](C=C(C)C)C2(C)C)CC1=O | inactive | –
34 | O=C(Nc1ccccc1)Nc1ccnc(Cl)c1 | inactive | –
35 | CCOC(=O)CC(SP(=S)(OC)OC)C(=O)OCC (stereo not given) | inactive | –
36 | OC(c1ccc(Cl)cc1)(c1cncnc1)c1ccccc1Cl (stereo not given) | inactive | –
